# Article PMC4336329 (PLoS ONE, 2015)
# The whole screen tested about 310,000 compounds, of which about 14,000 (4.5%) showed an effect of 50% or more. Effects have a minus sign here. This is one part of a sample in which strong results are shown more often than they occur.
# Biological target: human ether-à-go-go-related gene (hERG) potassium channel (human, UniProt Q12809)
# Experiment: primary screen, population patch clamp on CHO cells stably expressing hERG; higher = less effect of the substance
# 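Note: peak tail current of the secondary pulse compared with the same well before compound.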
# human ether-à-go-go-related gene (hERG) potassium channel, sequence (Q12809 whole entry, looked up): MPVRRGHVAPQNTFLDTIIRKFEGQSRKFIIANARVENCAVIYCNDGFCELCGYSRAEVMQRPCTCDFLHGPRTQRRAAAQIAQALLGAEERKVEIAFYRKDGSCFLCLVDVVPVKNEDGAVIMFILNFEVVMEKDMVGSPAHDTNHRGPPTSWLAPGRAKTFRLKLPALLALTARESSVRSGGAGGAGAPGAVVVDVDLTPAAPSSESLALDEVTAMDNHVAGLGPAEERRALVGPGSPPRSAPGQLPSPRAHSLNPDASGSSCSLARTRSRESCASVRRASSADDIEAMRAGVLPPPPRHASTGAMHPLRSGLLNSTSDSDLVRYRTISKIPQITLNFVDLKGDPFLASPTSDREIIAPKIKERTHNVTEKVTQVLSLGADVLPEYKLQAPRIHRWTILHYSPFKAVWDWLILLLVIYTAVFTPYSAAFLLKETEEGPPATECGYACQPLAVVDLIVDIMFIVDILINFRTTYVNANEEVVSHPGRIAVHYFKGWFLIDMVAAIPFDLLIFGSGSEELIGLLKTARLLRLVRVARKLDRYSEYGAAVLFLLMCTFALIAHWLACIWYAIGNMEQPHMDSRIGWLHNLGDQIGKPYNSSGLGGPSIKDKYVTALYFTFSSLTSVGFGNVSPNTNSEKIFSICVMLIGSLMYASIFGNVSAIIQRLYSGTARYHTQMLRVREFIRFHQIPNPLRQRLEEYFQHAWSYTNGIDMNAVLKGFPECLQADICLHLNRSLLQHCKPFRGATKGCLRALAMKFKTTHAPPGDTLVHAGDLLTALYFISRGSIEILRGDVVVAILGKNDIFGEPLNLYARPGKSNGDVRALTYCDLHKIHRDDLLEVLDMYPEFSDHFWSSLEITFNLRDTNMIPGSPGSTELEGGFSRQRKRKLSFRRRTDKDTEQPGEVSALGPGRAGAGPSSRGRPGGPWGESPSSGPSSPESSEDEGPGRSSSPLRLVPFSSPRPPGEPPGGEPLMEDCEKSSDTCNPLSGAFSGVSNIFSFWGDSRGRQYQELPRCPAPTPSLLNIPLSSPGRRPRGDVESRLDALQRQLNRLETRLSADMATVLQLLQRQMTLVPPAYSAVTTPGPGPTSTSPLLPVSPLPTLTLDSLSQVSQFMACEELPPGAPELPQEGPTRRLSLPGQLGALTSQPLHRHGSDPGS
row,Structure (SMILES),"hERG current change (%, negative = inhibition) at 10uM [%]"
1,COc1ccc2c(c1)CC/C(=C/c1ccccn1)C2=O,3.19
2,CCN1CCN(c2cc(C)c3cc(NC(=O)CCC(=O)Nc4ccc(OC)c(OC)c4)ccc3n2)CC1,4.85
3,CC(C)(C)c1cc(CCC(=O)Nc2ccncc2)cc(C(C)(C)C)c1O,-16.6
4,C=CCn1c(COc2ccc(Cl)cc2)nnc1SCc1ccc(C#N)cc1,-69.8
5,Nc1ccccc1NC(=O)c1ccccc1,2.34
6,CC(C)(Oc1ccc(CCNC(=O)c2ccc(-c3ccccc3)o2)cc1)C(=O)O,14
7,COc1ccc(C(=O)c2c3ccc(C(F)(F)F)cc3[n+]([O-])n2CCCC(N)=O)cc1,-51.6
8,NC(=O)COc1cccc(/C=N/NC(=O)c2ccc(-n3cccc3)cc2)c1,13.5
9,Cc1ccc(C)c(N(CC(=O)NC2CCCC2)S(=O)(=O)c2ccccc2)c1,19.9
10,C[C@@H](NC(=O)c1[nH]cnc1C(=O)Nc1nccs1)c1ccccc1,-3.32
11,CC(=O)Nc1cc(C(=O)N2CCN(C)CC2)ccc1Sc1ccc(C)cc1,-13.5
12,CCCN(C(=O)Cn1ncc2c(=O)oc3ccccc3c21)c1cccc(C)c1,-54.3
13,O=C(Nc1ccc(N2CCN(C(=O)c3cccs3)CC2)cc1)c1ccc(Br)o1,-75.8
14,CC(=O)Nc1cc(C(=O)NCc2ccco2)ccc1Sc1ccc(Cl)cc1,-35.6
15,COc1ccccc1-c1noc(-c2ccccc2C(=O)Nc2ccccc2)n1,13.9
16,Cc1noc(C)c1S(=O)(=O)N1CCCC(C(=O)Nc2ccc(Cl)cn2)C1 (stereo not drawn),-26
17,O=C(CN1CCN(Cc2ccccc2)CC1)Nc1ccc(-n2cnnn2)cc1,-48
18,O=C(CSc1nnc(-c2ccccc2F)n1C1CC1)NC(=O)c1cccc([N+](=O)[O-])c1,-52.8
19,Cc1ccc(S(=O)(=O)Nc2cccc3cccnc23)cc1,-12.1
20,COc1ccc(C2(c3ccc(OC)cc3)NC(=O)N(CC(=O)Nc3ccccc3)C2=O)cc1,28.6
21,Cc1cccc(C(=O)NCCN2CCOCC2)c1[N+](=O)[O-],4.8

row,Structure (SMILES),"hERG current change (%, negative = inhibition) at 10uM [%]"
1,COc1ccc(N2CCN(C3CC(=O)N(C)C3=O)CC2)cc1 (stereo not drawn),17.4
2,CCC(C)(C)n1nnnc1C(c1cccs1)N1CCCCC1 (stereo not drawn),-19.4
3,CC(C)(C)n1nnnc1C(c1ccc(F)cc1)N(Cc1ccc(F)cc1)Cc1ccco1 (stereo not drawn),1.97
4,Cc1ccc2[nH]c3c(c2c1)CN(C(=O)CN1CCN(C(=O)c2ccco2)CC1)CC3,-5.97
5,CCCOc1ccccc1-c1nc2c([nH]1)c(=O)[nH]c(=O)n2C,8.5
6,O=C(CCc1ccccn1)NC1CCCc2c1cnn2-c1ccc(F)cc1F (stereo not drawn),3.18
7,O=C(O)CN1CCN(C(c2ccccc2)c2ccccc2)CC1,30.4
8,COC(=O)CC1C(=O)NCCN1C(=O)c1c(F)cccc1F (stereo not drawn),14.5
9,COc1cc2c(=O)n(Cc3ccco3)c(=O)n(CC(=O)c3ccc(Br)cc3)c2cc1OC,-3.02
10,COc1ccc(C2Oc3ccccc3C3=C2C(c2cccs2)n2ncnc2N3)cc1 (stereo not drawn),-52.1
11,O=C(CCCC(=O)N(CC(=O)NC1CCCCC1)c1cccc(F)c1)Nc1ccccn1,-55.3
12,CS(=O)(=O)Nc1ccc(C(=O)Nc2ccc(S(=O)(=O)N3CCCC3)cc2)cc1,-13.7
13,COc1ccccc1N1CCN(CC(=O)NCc2ccc(Cl)cc2)CC1,-0.607
14,Cc1ccc(NCC(=O)N/N=C/c2ccc(OC(=O)c3ccco3)cc2)cc1,1.76
15,Cc1oc2nc(SCC(=O)NC3CCCCC3)nc(N)c2c1C,-14.8
16,COC(=O)[C@]1(C)CCC[C@@]2(C)C3CC[C@@]4(C)C[C@]3(CCC21)CC(=O)N4Cc1ccc(OC)cc1 (stereo partly drawn),7.82
17,O=C(OCC(=O)N1CCc2ccccc2C1)c1ccc(Cl)c([N+](=O)[O-])c1,-20.7
18,O=S(=O)(NCC1CCCO1)c1ccc(S(=O)(=O)N(Cc2ccc(F)cc2)C2CCCCC2)cc1 (stereo not drawn),-2.39
19,CC(=O)Nc1ccc2nc(-c3cccn3C)[nH]c2c1,12.8
20,O=C(NCCC1=CCCCC1)C1CCC(=O)N(Cc2ccc(Cl)cc2)C1 (stereo not drawn),-2.34
21,CCc1noc(C)c1C(=O)NNC(=O)c1nn(C)c(=O)c2ccccc12,-50.2
